Compounds with a hit are over-represented: about 4.2% of the library has one in this group of screens.
ssDAF-12 act = activates DAF-12 receptor from parasite S. stercoralis; HEK293 ssDAF-12/GRIP1 lit1-tk-luc reporter, luminescence; % of 3 µM dafachronic acid response; activation, % at 6.8 µM; 1% of 370,000 active;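 active = activation above the mean over all tested compounds plus 3 SD, cut at about 0.9% in these data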;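 note: 0% = DMSO-only wells and 100% = 3 µM delta7-dafachronic acid wells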
hgDAF-12 ag = agonists of H. glycines DAF-12 nuclear receptor; activation, % at 6.8 µM; HEK293 GAL4-hgDAF12 UAS-luciferase reporter, agonist luminescence; normalized to butyrate control; 1.8% of 370,000 active;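 active = activation above a cutoff set at the mean of all screened compounds plus 3 SD, cut at about 10% in these data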;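 note: 0% = DMSO wells and 100% = sodium butyrate wells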
hcDAF12 agonist = activates DAF-12 receptor from parasite H. contortus. HEK293 hcDAF-12 lit1-tk-luc reporter, luminescence; 0% DMSO, 100% Δ7-dafachronic acid. activation, % at 6.8 µM. 1.4% of 370,000 active. AID 652067;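 active = activation above the mean of all tested compounds plus 3 SD, cut at about 5.5% in these data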;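 note: 100% = response to 3 µM Δ7-dafachronic acid high control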
DAX1 inh = inhibitors of DAX1 repression of SF-1 activated StAR promoter; HEK293T StAR-luciferase reporter, SF-1/DAX-1 repression relief; inhibition, % at 6.8 µM; 1.1% of 370,000 active;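 active = inhibition above the mean over all tested compounds plus 3 SD, cut at about 3.6% in these data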;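 note: 0% = DAX-1 cells with DMSO and 100% = cells lacking DAX-1 with DMSO; higher inhibition means more luminescence from relief of DAX-1 repression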
SMARCA2 activ = activators of SMARCA2 function. MG213 cells, MMTV-luciferase reporter, dexamethasone, overnight. activation, % at 9.1 µM. 1% of 370,000 active. AID 652017; in the data active = activation above about 7.8%;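 note: 0% = vehicle wells and 100% = reference activator wells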
SMARCA2 conf = SMARCA2 activation, confirmation screen. shares compounds with SMARCA2 activ. MG213 cells, MMTV-luciferase with dexamethasone, luminescence, overnight; MG213 cells expressing E1A, Rb sequestered; DMSO wells 0%, reference activator 100%. activation, % at 9.1 µM. 30% of 3,500 active;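 active = activation above its plate's cutoff, the mean activation of tested wells plus 3 SD, cut at about 7.9% in these data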
GAL4-VP16 Luc = activates GAL4-VP16 luciferase, flagging SMARCA2 activator hits; activation, % at 9.1 µM; HEK293 GAL4-VP16 pG5luc reporter, luciferase luminescence; scaled: DMSO wells 0%, SAHA wells 100%; shares compounds with SMARCA2 activ; 41% of 3,500 active;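 active = activation above the solvent-only control well mean plus 3 SD, averaged across control plates, cut at about 5.2% in these data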
Numbers without * were called inactive; nt = not tested or not shown.

SMILES	ssDAF-12 act	hgDAF-12 ag	hcDAF12 agonist	DAX1 inh	SMARCA2 activ	SMARCA2 conf	GAL4-VP16 Luc
CC(C)c1ccc(/C=C2\SC(N3CCCC3)=NC2=O)cc1	-1.0	0.5	-3.5	-0.9	8.3*	1.3	-1.0
O=C(Nc1ccccc1)c1ccc(NCC2CCCO2)c([N+](=O)[O-])c1 (stereo unspecified)	-0.2	-0.3	-0.2	-0.2	8.8*	1.6	3.6
Cc1ccc(Cn2cc(COC(=O)N3CCOCC3)nn2)cc1	0.6	5.8	-0.9	-0.4	-1.2	nt	nt
CCCC(=Nc1ccc(N)cc1)C1=C(O)C(C(=O)OC)C(C)(C)CC1=O (stereo unspecified)	-1.5	-1.2	0.2	-1.0	8.2*	-3.5	3.3
Fc1ccc(-c2n[nH]c(=S)n2N=Cc2cccc(OCc3ccccc3)c2)cc1	-1.5	2.5	-1.9	-0.2	9.9*	3.8	1.0
COc1ccc(CCN=C(N)NS(=O)(=O)c2ccc(C)c(C)c2)cc1OC	-1.1	-3.6	-1.7	0.6	0.8	nt	nt
CN(C)CCNC(=O)c1cccc(-c2cc(NC=O)c3ncc(-c4cccc(C(F)(F)F)c4)n3c2)c1	-0.7	2.6	-1.5	0.3	33.6*	28.8*	1.6
O=C(CC(Sc1ccc(Br)cc1)C(=O)O)c1ccc(F)cc1 (stereo unspecified)	-1.1	0.0	-0.5	0.3	8.6*	-1.1	0.8
CC(C)n1cnc2cc(NC(=O)c3ccco3)ccc21	-0.6	9.8	3.9	2.4	9.6*	13.1*	9.6*
CCCCCN1CCCCC(NC(=O)c2c(F)cccc2F)C1=O (stereo unspecified)	-1.6	0.5	2.4	0.2	3.8	nt	nt
Cc1ccc(CCNC(=O)CCS(=O)(=O)c2cc3c(cc2C)NC(=O)CO3)cc1	-0.7	0.3	0.7	0.8	12.0*	1.8	-0.8
CCOC(=O)c1sc(=NC(=O)c2cccc(C)c2)n(C)c1C	-0.6	7.2	2.4	3.8*	13.4*	5.1	5.9*
CN(C)C(=O)CCc1ccc2c3c([nH]c2c1)[C@]1(CCC2CCCC2)[C@@H](C(=O)N2CCOCC2)C[C@H](CC(=O)NCCc2ccccn2)C(=O)N1CC3	-1.2	-0.1	-1.7	0.2	8.0*	-4.9	1.4
COC(=O)[C@]12C[C@H](CC(=O)NCCCN3CCCC3=O)C(=O)N(Cc3ccco3)C1=C[C@H](C(C)(C)C)O[C@@H]2C	-1.3	0.9	-0.1	-0.6	-6.0	nt	nt
COC(=O)C1CN(Cc2cn(Cc3ccc(C)cc3)nn2)CCS(=O)(=O)N1Cc1ccc(F)cc1 (stereo unspecified)	-1.5	-3.5	-3.4	-0.8	1.0	nt	nt
COC(=O)C[C@H]1CC[C@@H]2[C@@H](COc3ccc(NC(=O)C4CCCCC4)cc3C(=O)N2C)O1	-0.7	10.4	-1.5	-0.1	-3.4	nt	nt
Cc1cc(NS(=O)(=O)c2ccc(NC(=O)CSc3nnc(-c4ccccn4)n3Cc3ccco3)cc2)nc(C)n1	-1.4	-1.6	-2.6	0.5	-4.6	nt	nt
COC(=O)[C@]12C[C@H](CC(=O)NCc3cccs3)C(=O)N(Cc3ccc4c(c3)OCO4)C1=C[C@H](COCc1ccccc1)O[C@@H]2C	-1.1	0.2	-1.0	-0.6	-2.8	nt	nt
CN1CCN(c2ccc(NC(=O)Cc3ccccc3)cc2)CC1	-0.6	5.7	-3.0	1.3	2.3	nt	nt
O=S(=O)(c1cccc(-c2n[nH]c(=S)n2C2CCCC2)c1)N1CCOCC1	-1.1	1.4	-0.5	0.4	8.8*	-0.9	0.4
CCCCCCCCN1CCS(=O)(=O)N(Cc2ccc(C(F)(F)F)cc2)C(C(=O)OC)C1 (stereo unspecified)	-1.4	-0.7	-2.0	-0.8	1.8	nt	nt
COc1cccc(-c2cnc3c(NC=O)cc(-c4cccc(C(=O)N(C)C)c4)cn23)c1	-0.8	0.5	-2.7	1.5	12.3*	7.3	4.9
Cc1cc(C)cc(NC(=O)NCCCN2CCN(c3ccc(F)cc3)CC2)c1	-1.3	-0.3	-2.5	-0.6	-5.0	nt	nt
COc1cccc(NC(=O)CSc2nc3ccccc3c(=O)n2Cc2cccs2)c1	-1.5	0.9	-0.6	-0.4	8.9*	-4.7	-1.2
O=C(COc1cccc(C(F)(F)F)c1)Nc1cccnc1	-1.9	1.5	-0.9	-0.3	8.4*	-1.1	-0.6
SMILES	ssDAF-12 act	hgDAF-12 ag	hcDAF12 agonist	DAX1 inh	SMARCA2 activ	SMARCA2 conf	GAL4-VP16 Luc
Cc1cc(NC(=O)c2nn(C)c(C)c2[N+](=O)[O-])no1	-1.0	1.4	-1.7	-0.2	1.3	nt	nt
O/N=C\c1ccc(-c2ccccc2)o1	-1.3	4.0	3.8	0.1	9.5*	6.2	4.8
CCOC(=O)[C@]12Cc3c(cc(OC)c(OC)c3OC)[C@H]1N(Cc1ccccc1)C(=O)c1cc(OC)ccc12	-0.5	3.7	-1.2	0.7	-1.9	nt	nt
Cc1cc2c(s1)c1cnn(Cc3ccc(F)cc3F)c(=O)c1n2C	-2.1	-4.3	-3.9	nt	nt	nt	nt
CC1CSc2ccccc2NC1=S (stereo unspecified)	-1.0	-1.3	0.7	-0.6	1.7	nt	nt
O=C(c1cc(Cl)ccc1Cl)N1CCOCC1	-1.2	2.5	0.2	-0.2	10.5*	8.2*	1.4
COc1cccc(C(=O)Nc2ccc3[nH]ncc3c2)c1	-0.1	10.5*	4.8	1.6	9.4*	8.9*	15.1*
COc1ccc(C(=O)N[C@H](C(=O)Nc2nc3ccccc3[nH]2)C(C)C)cc1	0.2	13.0*	3.3	0.8	12.6*	12.3*	14.8*
O=C(Nc1nc(=O)c2ccccc2s1)c1ccccc1	-0.1	9.4	4.5	2.4	24.0*	5.7	9.6*
Cc1ccc(-n2c(O)c(/C=N/c3ncn[nH]3)c3ccccc3c2=O)cc1	-0.5	-0.6	-1.2	0.0	0.9	nt	nt
CC(C)CC(CCOCCO)NC(=O)OCc1ccccc1[N+](=O)[O-] (stereo unspecified)	-1.1	1.2	0.1	nt	nt	nt	nt
O=C(Nc1ccc(NC(=O)c2ccco2)nc1)c1cccnc1	-0.3	4.8	2.0	-0.8	8.7*	9.1*	11.8*
CC(=O)Nc1ccc(C(=O)OCC(=O)N2CCCC2)cc1	-0.8	-2.5	-1.7	0.2	-0.5	nt	nt
CC(C)C(=O)Nc1ccc(NC(=O)c2ccco2)cn1	-0.6	1.9	-0.1	1.4	8.1*	4.7	2.4
CCCN1CCS(=O)(=O)N(Cc2cn(Cc3ccc(C)cc3)nn2)C(C(=O)OC)C1 (stereo unspecified)	-1.3	-3.2	0.1	-0.4	4.9	nt	nt
COCC(=O)N1CCN(C(=O)C(=O)c2cccc(C(F)(F)F)c2)CC1	-0.8	0.8	-0.5	0.0	-6.9	nt	nt
Cc1ccc(-c2csc3nc(-c4ccncc4)[nH]c(=O)c23)cc1	-1.8	-3.0	-2.9	-0.6	-3.0	nt	nt
O=C(Nc1ccc(Nc2ccccc2)cc1)c1cccc(F)c1	-0.4	4.3	1.7	0.1	9.0*	5.6	6.7*
Cc1cc(NC(=O)CCNS(=O)(=O)c2ccc3[nH]c(=O)oc3c2)ccc1Br	-1.3	-0.8	-2.5	-0.3	-0.5	nt	nt
O=S(=O)(Cc1ccccc1Cl)CC(O)COc1ccccc1Cl (stereo unspecified)	-1.2	-1.4	-1.2	-0.7	8.4*	-3.8	2.3

Assay outcomes as filed in PubChem BioAssay.
